This note sets out measurements from PubChem BioAssay (Tox21).

Test [1] is described as follows: qHTS assay to identify small molecule antagonists of the vitamin D receptor (VDR) signaling pathway - cell viability counter screen (AID 743225). Also: nearly all actives have a fitted effect of over 50% in size. The method, boiled down: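 Viability counter screen run in the same wells as the beta-lactamase reporter assay: HEK 293T VDR-UAS-bla cells, 16 h compound exposure at 37C with 3 nM (final) 1-alpha,25-dihydroxyvitamin D3. CellTiter-Glo luminescence, 30 min, room temperature.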
Background: Quantitative high-throughput screening tests each substance at several concentrations.

Test [2] can be described thus: qHTS assay to identify small molecule agonists of the NFkB signaling pathway (AID 1159509; active = well fitted curve in the direction sought with a large enough effect in the signal ratio in the repeat runs, not every such curve was filed as active; the % refers to the signal ratio). The method, boiled down: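 Pathway activation was measured in ME-180 cells stably expressing beta-lactamase under NF-kB response element control. Substrate cleavage was read as the 460/530 nm emission shift after 5 hr compound incubation.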
Test [3] is described as follows: qHTS assay to identify small molecule agonists of the endoplasmic reticulum stress response signaling pathway - cell viability counter screen (AID 1159517; calls by dose curve; also: nearly all actives have a fitted effect of over 50% in size). The method, boiled down:
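In parallel with the ESRE reporter read, cytotoxicity was scored by CellTiter-Glo luminescence (30 min, room temperature) on HeLa ESRE-bla cells dosed for 5 hr.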

Test [4] can be described thus: qHTS assay to identify small molecule antagonists of the retinoid-related orphan receptor gamma (ROR-gamma) signaling pathway - cell viability counter screen (AID 1159520). Also: nearly all actives have a fitted effect of over 50% in size. Also: potency is read from the fitted curve at half-maximal effect. The method, boiled down:
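Tet-on ROR gamma CHO cells were given compounds for 2 hr, then doxycycline hyclate at 1 uM final, and incubated 16 hr at 37 C. Viability was measured as ATP content by CellTiter-Glo luminescence.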

Test [5] is described as follows: qHTS assay to identify small molecule agonists of the AP-1 signaling pathway - cell viability counter screen (AID 1159525; calls by dose curve; also: nearly all actives have a fitted effect of over 55% in size). The method, boiled down:
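Same-well cytotoxicity counter screen of the Tox21 10K library in ME-180 cells. The readout is ATP-dependent luminescence after 5 h compound treatment. Data are normalised to DMSO and tetra n-octyl ammonium bromide controls.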

Test [6] in a line: qHTS assay to identify small molecule agonists of the AP-1 signaling pathway (AID 1159526; calls by dose curve).
Test [7] is described as follows: qHTS assay to identify small molecule agonists of the RXR signaling pathway - cell viability counter screen (AID 1159529). Also: nearly all actives have a fitted effect of over 50% in size. Also: potency is read from the fitted curve at half-maximal effect. In short, it runs like this:
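Luminescence from CellTiter-Glo (30 min, RT) measured viability in the same wells as the beta-lactamase reporter readout. Cells: GeneBLAzer RXR-alpha HEK 293T, 2% charcoal-stripped FBS. Compound exposure 16 hr, 37 C.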

Test [8] can be described thus: qHTS assay to identify small molecule antagonists of the retinoid acid receptor (RAR) signaling pathway - cell viability counter screen (AID 1159551). Also: nearly all actives have a fitted effect of over 35% in size. Also: potency is read from the fitted curve at half-maximal effect. The method, boiled down: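 Measured by luminescent ATP detection, viability reflects C3RL4 cells treated 6 h at 37 C with test chemicals in the presence of 1 uM (final) retinol.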
Test [9] in a line: qHTS assay to identify small molecule antagonists of the retinoic acid receptor (RAR) signaling pathway (AID 1159552; also: nearly all actives have a fitted effect of over 50% in size; also: potency is read from the fitted curve at half-maximal effect). The method, boiled down: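 Luminescence from a RARE luciferase reporter in C3RL4 cells served as read-out. Cells received compounds together with 1 uM final retinol and incubated 6 hr at 37 C before detection reagent was added for 30 min at room temperature.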

Test [10] can be described thus: qHTS assay to identify small molecule agonists of the retinoic acid receptor (RAR) signaling pathway (AID 1159553). As to conditions: C3RL4 RARE luciferase reporter, agonist, 6 h; activation: at 73.3 µM (top of the series). The method, boiled down:
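6 hr compound exposure (DMSO vehicle) of overnight-plated C3RL4 RARE-luc cells at 37 C; luminescence quantified after 30 min RT with luciferase reagent.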

Test [11] in a line: qHTS assay to identify small molecule antagonists of the estrogen related receptor (ERR) signaling pathway - cell viability counter screen (AID 1224818). The method, boiled down: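 Compounds dissolved in DMSO were applied to ERR cells seeded at 2,000 per well 6 h earlier. Cell viability followed 17.5 h later via 30-min CellTiter-Fluor fluorescence.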
Test [12] can be described thus: qHTS assay to identify small molecule antagonists of the estrogen related receptor signaling pathway with the pleiotropic PPARgamma coactivator (PGC) cell viability counter screen (AID 1224822). The method, boiled down:
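Counter screen for cell viability: PGC/ERR cells, 6 h pre-incubation after plating, 17.5 h compound exposure at 37 C, fluorescence from CellTiter-Fluor after 30 min.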

The target in test [13] is Nuclear receptor ROR-gamma (Homo sapiens) (UniProt P51449). In words: qHTS assay to identify small molecule antagonists of the retinoid-related orphan receptor gamma (ROR-gamma) signaling pathway (AID 1159521; also: nearly all actives have a fitted effect of over 50% in size; also: potency is read from the fitted curve at half-maximal effect). In short, it runs like this:
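Luminescence readout (ONE-Glo, 30 min RT) after 16 h doxycycline induction; loss of signal scored as antagonism. CHO cells with TET-inducible RORγ and RORE-LUC reporter; compounds added 2 h before 1 uM final doxycycline.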

A short description of test [14]: qHTS assay to identify small molecule agonists of the endoplasmic reticulum stress response signaling pathway (AID 1159516; active = well fitted activation curve with a large enough effect in the signal ratio in the repeat runs, not every such curve was filed as active; the % refers to the signal ratio). In short, it runs like this: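 For this screen, HeLa cells stably carrying beta-lactamase under the ER stress response element received test compounds, positive controls or DMSO for 5 hr at 37 C; B/G FRET substrate was then added and dual-wavelength emission recorded.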

Test [15] deals with Retinoic acid receptor RXR-alpha (Homo sapiens) (UniProt P19793). In words: qHTS assay to identify small molecule agonists of the RXR signaling pathway (AID 1159527; calls by dose curve; also: nearly all actives have a fitted effect of over 35% in size). In short, it runs like this: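 Agonist mode; 9-cis retinoic acid positive control. HEK 293T UAS-bla reporter cells, 2% charcoal-stripped FBS, 16 hr compound exposure at 37 C/5% CO2. LiveBLAzer B/G FRET substrate 2 hr RT; ex 405, em 460/530 nm.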

Each structure is given as a SMILES string. Several values for one entry are separate records, joined by “and”; a condition that tells them apart may be missing. Identical values can stand only once. Records with an inconclusive call do not appear. Activity calls are given as the source filed them. Unless noted, calls follow the shape of the dose curve; as a rule, active = well fitted curve in the direction sought with a large enough effect in the repeat runs; inconclusive = weak or mixed curves; inactive = no such curve, though single readings can be large; an effect the other way counts as inactive or inconclusive.

Retinoic acid receptor RXR-alpha (Homo sapiens), sequence (P19793 whole entry, looked up): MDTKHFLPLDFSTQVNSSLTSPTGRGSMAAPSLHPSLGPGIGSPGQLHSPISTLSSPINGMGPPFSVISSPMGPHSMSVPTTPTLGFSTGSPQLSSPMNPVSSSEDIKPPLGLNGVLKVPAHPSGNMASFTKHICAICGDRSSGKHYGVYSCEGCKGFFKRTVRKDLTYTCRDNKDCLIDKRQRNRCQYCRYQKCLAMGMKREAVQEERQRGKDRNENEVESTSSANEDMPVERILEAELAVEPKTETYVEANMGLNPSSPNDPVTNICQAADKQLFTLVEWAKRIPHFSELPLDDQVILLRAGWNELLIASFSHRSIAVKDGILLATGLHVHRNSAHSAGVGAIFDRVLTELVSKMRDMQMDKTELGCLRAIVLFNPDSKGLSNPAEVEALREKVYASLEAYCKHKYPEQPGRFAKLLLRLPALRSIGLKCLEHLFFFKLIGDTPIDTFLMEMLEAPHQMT

As for `Cc1ccc(Cl)c(Nc2ccccc2C(=O)O)c1Cl`, the Potency result in [1], in test [2], in test [3], in test [4], in test [5] and in test [6] was “inactive” throughout. The Potency result in test [7], in test [8], in test [9] and in test [10] was “inactive” each time. Further, the outcome in test [11] and in [12] was inactive.

As to `CC(C)=CCC/C(C)=C/CC/C(C)=C/C(=O)OCC(=O)[C@@]1(O)CC[C@H]2[C@@H]3CCC4=CC(=O)C=C[C@]4(C)[C@H]3[C@@H](O)C[C@@]21C`, the Potency result in [2], in test [3], in test [4], in test [5], in test [6] and in [7] was “inactive” each time. The Potency result in test [8] and in [10] was “inactive” throughout. In test [13], the Potency is 6.68 µM (active).

`CC(C)C(O)(c1ccc(OC(F)(F)F)cc1)c1cncnc1` (stereo unspecified): the Potency entry in test [2], in test [14], in test [4], in test [13], in test [6] and in [15] was “inactive” throughout. Further, the Potency result in test [7], in test [8], in test [9] and in test [10] was “inactive” in each case.

Consider `Clc1ccc(Nc2nnc(Cc3ccncc3)c3ccccc23)cc1`, for which the Potency result in [2], in test [14], in [3], in test [5], in test [6] and in [8] was “inactive” each time. For the same molecule, the Potency entry in [9] and in test [10] was “inactive” throughout.

For the molecule `COC(=O)CCS`, the Potency entry in [2], in test [3], in test [4], in test [13], in test [5] and in [6] was “inactive” each time. Besides, the Potency entry in [15], in test [7] and in test [8] was “inactive” each time.

For the molecule `Cc1ccc2c(Br)cc(Br)c(O)c2n1`, the Potency entry in [2], in [14], in [3], in test [8], in test [9] and in [10] was “inactive” in each case. Besides, in test [7], the Potency is 26.8 µM (active).

Consider `C[C@@H]1CC(=O)NN=C1c1ccc(NN=C(C#N)C#N)cc1`, for which the Potency result in [1], in test [2], in test [3], in test [5], in test [7] and in test [8] was “inactive” throughout. In [9], the Potency result was “inactive”. The Potency in test [4] was 2.98 µM (active) and 2.11 µM (active); in [13] it was 4.22 µM (active).

In the case of `CC[N+](CC)(CCNC(=O)C(=O)NCC[N+](CC)(CC)Cc1ccccc1Cl)Cc1ccccc1Cl`, the Potency result in test [1], in test [2], in [3], in test [4], in test [13] and in [5] was “inactive” in each case. Besides, the Potency entry in [6], in test [15], in [7], in [8], in [9] and in test [10] was “inactive” throughout.

As for `O=C1Cc2ccccc2N1c1c(Cl)cccc1Cl`, the Potency result in test [2], in test [14], in test [3], in test [8] and in test [9] was “inactive” each time.

For the molecule `CCC(C)COC(C)=O` (stereo unspecified), the Potency result in test [1], in test [2], in test [14], in [13], in test [5] and in test [6] was “inactive” in each case. The Potency result in test [7], in [8], in test [9] and in test [10] was “inactive” each time.

Regarding `CC1=C(Br)C(=O)C(Br)=C/C1=C(/c1ccccc1S(=O)(=O)O)c1cc(Br)c(O)c(Br)c1C`, the Potency entry in [2], in test [3], in [5], in [6], in [7] and in test [10] was “inactive” throughout. Moreover, the Potency was 16.5 µM (active) in test [4], 18.6 µM (active) in [13], 16.5 µM (active) in [8] and 20.8 µM (active) in [9].

As to `CCOC(=O)c1ccc(C#Cc2ccc3c(c2)C(C)(C)CCS3)nc1`, the Potency result in [1], in test [2], in test [3], in test [4], in [13] and in [5] was “inactive” in each case. The Potency entry in test [6], in test [7] and in test [8] was “inactive” each time.

For the molecule `FC(F)(F)c1ccccc1Cl`, the Potency result in test [1], in test [2], in [14], in test [3], in [5] and in [6] was “inactive” in each case. Besides, the Potency result in test [15], in [7], in test [8] and in test [9] was “inactive” throughout.

Take `CC1(CN2CCC(n3c(=O)[nH]c4ccccc43)CC2)OCc2ccccc2-n2cccc21` (stereo unspecified): the Potency result in [1], in test [2], in [14], in test [8] and in test [10] was “inactive” throughout. Moreover, the Potency in test [9] is 29.8 µM (active).
